Screening results from PubChem.
TRb SRC2 PPI: qHTS for Inhibitors of the Interaction of Thyroid Hormone Receptor and Steroid Receptor Coregulator 2. 280,000 compounds, 0.065% hits. AID 1469, 2008. TRbeta-SRC2 peptide binding, fluorescence polarization; receptor liganded with 1 µM T3. Potency, µM (doses to about 106 µM), for inactives: at the top dose activity change, negative = inhibition, hits mostly inhibitors. Thyroid hormone receptor beta (Homo sapiens), P10828;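 further: plate controls were bound peptide for no effect and peptide without receptor for full effect; nearly all actives have a fitted effect of over 50% in size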
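Human TRb ligand-binding domain (0.6 uM) is mixed with 20 nM Texas Red SRC2 peptide and 1 uM T3; after compound addition and 5 hr at ambient temperature, polarization is measured and normalized to unbound and bound controls.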
RECQ1 inh-1: qHTS Assay for Inhibitors of RecQ-Like Dna Helicase 1 (RECQ1) | ATP-dependent DNA helicase Q1 (Homo sapiens), P46063 | RECQ1 DNA unwinding, red fluorescence kinetic read | Potency, µM (highest dose often 57.3 µM), for the others: at the top dose activity, negative = inhibition, actives largely listed as inhibitors | 240,000 compounds, 0.54% hits;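 further: plate controls were vehicle for no effect and no enzyme for full effect; nearly all actives have a fitted effect of over 30% in size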
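RECQ1T1 50 nM; forked duplex (20 bp + 30-nt ss tails) 200 nM, ATP 2 mM final; pH 8.0, 2 mM MgCl2, 2.5 ug/ml poly(dI-dC); 15 min compound preincubation; discontinuous kinetic read over 2 h at RT.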
BLM helicase inh: qHTS Assay for Inhibitors of Bloom's syndrome helicase (BLM). 350,000 compounds, 0.2% hits. Potency, µM (highest dose often 56.1 µM), for the others: at the top dose activity change, negative = inhibition, actives largely listed as inhibitors. recombinant BLM DNA unwinding, fluorescence dequenching;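 further: plate controls were vehicle for no effect and no enzyme for full effect; nearly all actives have a fitted effect of over 35% in size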
Target sequence (P54132 whole entry, looked up): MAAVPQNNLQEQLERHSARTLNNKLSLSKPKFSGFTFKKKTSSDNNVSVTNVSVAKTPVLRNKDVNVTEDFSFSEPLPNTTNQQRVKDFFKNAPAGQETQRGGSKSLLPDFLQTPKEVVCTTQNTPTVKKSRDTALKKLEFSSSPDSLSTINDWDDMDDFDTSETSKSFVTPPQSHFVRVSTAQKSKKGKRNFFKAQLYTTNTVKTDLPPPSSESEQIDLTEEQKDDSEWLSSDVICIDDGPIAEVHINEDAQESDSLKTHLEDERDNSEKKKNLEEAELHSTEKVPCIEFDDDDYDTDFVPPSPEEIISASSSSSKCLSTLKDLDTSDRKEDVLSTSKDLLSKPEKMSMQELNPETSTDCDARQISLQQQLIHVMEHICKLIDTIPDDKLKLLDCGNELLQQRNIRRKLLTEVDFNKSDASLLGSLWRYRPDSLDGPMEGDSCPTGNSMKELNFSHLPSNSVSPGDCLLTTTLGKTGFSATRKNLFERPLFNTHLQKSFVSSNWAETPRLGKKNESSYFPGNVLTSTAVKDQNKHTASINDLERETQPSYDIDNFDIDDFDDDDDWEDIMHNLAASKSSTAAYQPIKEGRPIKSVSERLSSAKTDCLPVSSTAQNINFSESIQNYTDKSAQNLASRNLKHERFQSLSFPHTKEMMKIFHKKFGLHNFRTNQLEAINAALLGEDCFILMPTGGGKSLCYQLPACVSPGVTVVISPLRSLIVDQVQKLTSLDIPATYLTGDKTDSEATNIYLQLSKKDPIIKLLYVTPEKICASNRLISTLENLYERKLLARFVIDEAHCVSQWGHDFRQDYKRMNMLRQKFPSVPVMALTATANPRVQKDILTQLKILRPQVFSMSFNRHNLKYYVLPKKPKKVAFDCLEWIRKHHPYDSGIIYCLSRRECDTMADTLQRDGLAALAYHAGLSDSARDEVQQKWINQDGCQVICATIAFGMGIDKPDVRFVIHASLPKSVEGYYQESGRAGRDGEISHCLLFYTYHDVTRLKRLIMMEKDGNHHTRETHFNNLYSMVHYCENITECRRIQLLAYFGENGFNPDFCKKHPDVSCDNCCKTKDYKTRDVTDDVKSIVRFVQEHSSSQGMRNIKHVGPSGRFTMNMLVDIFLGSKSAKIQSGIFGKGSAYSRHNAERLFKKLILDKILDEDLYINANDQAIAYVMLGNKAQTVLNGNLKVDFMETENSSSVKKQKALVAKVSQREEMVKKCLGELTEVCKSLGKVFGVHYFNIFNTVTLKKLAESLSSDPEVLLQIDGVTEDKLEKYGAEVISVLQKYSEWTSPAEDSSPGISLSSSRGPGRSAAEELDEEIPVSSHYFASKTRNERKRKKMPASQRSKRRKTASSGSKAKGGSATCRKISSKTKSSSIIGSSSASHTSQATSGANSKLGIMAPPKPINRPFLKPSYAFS
TexasRed fluor: Total Fluorescence Counterscreen for Inhibitors of the Interaction of Thyroid Hormone Receptor and Steroid Receptor Coregulator 2. TRb/SRC2 Texas Red total fluorescence interference. Potency, µM (doses to about 106 µM), for inactives: at the top dose fluorescence change, negative = quenching. 280,000 compounds, 0.29% hits; active means well fitted curve in either direction with a large enough effect; inconclusive means small, poorly fitted or top-dose-only effect
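Human TRb ligand-binding domain at 0.6 uM with 20 nM Texas Red SRC2 peptide in Tris buffer containing 1 uM T3 and 5% DMSO, incubated with compound 5 h at ambient temperature. Total fluorescence (555/632 nm) calculated as parallel + 2 × perpendicular.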
RECQ1 conf: Confirmation qHTS Assay for Inhibitors of RecQ-Like Dna Helicase 1 (RECQ1). shares compounds with RECQ1 inh-1. RECQ1 helicase DNA unwinding, fluorescence. Potency, µM (titrated, usually from 229 µM), for the others: at the highest dose activity change, negative = inhibition, hits mostly inhibitors. 610 compounds, 28% hits. AID 2708, 2010; further: nearly all actives have a fitted effect of over 45% in size
RECQ1 ADP FP: Counterscreen for RECQ1 Inhibitors: ADP Fluorescence Polarization Displacement Assay | shares compounds with RECQ1 inh-1 | ADP fluorescence polarization displacement counterscreen | Potency, µM (highest dose often 228 µM), for the others: at the highest dose activity change, negative = inhibition, usual class: inhibitors | 530 compounds, 27% hits | AID 2711, 2010; further: nearly all actives have a fitted effect of over 45% in size
RECQ1 inh-2: Confirmation qHTS Assay for Inhibitors of RecQ-Like Dna Helicase 1 (RECQ1) - Round 2 Cherry Picks; shares compounds with RECQ1 inh-1; AID 504841, 2011; recombinant RECQ1 DNA unwinding, red fluorescence; Potency, µM (doses to about 119 µM), for inactives: top-dose activity, negative = inhibition, usual class: inhibitors; 1,100 compounds, 15% hits; further: nearly all actives have a fitted effect of over 50% in size
Numbers without * were called inactive; i = inactive; ? = inconclusive; nt = no result given; ! = not active in a repeat; [ ] = remark or other dose. Shown are actives, neighbours in structure and some others; about 0.64% of the full set was active somewhere. Unless noted, the call rests on the fitted dose curve; in most records, active means well fitted curve in the direction sought with a large enough effect; inconclusive means small, poorly fitted or top-dose-only effect, or another doubt; inactive means no such curve, though single readings can be large; an effect the other way counts as inactive or inconclusive. Unless noted, on the % scale 0 is the no-effect control and ±100 the full control effect; potency means the concentration at half of the fitted maximal effect.

SMILES | TRb SRC2 PPI | RECQ1 inh-1 | BLM helicase inh | TexasRed fluor | RECQ1 conf | RECQ1 inh-2 | others
CNc1nc(=O)n(C2CCC(O)CC2)c(=O)n1C (centres undefined) | 2%[201 µM] | nt | nt | -1%[201 µM] | nt | nt
O=C(/C=C/c1ccco1)Nc1ccc(C(=O)N2CCOCC2)cc1 | -1% | ? | -16% | 0% | nt | -28%
O=C1NC(=O)/C(=C\c2ccc(O)cc2O)S1 | 2% | 22µM* | -23% | -16% | nt | 13µM*
COc1cc2cc3c(N)c(C(=O)NCc4ccco4)sc3nc2cc1OC | -7% | ? | -24% | -28% | nt | ?
COc1ccc(Nc2nnc(-c3ccc(O)cc3)c3ccccc23)cc1C(N)=O | 7% | ? | -11% | -9% | nt | -13%
Cc1[nH]c(=O)c(C(=O)/C=C/c2ccccc2F)c2c1CCCC2 | -6% | 32µM* | -7% | 0% | nt | ?
Oc1ccc(N2CCN(c3nc(-c4cccs4)nc4ccccc34)CC2)cc1 | 0% | ? | -6% | -2% | nt | ?
O=C(c1ccco1)N(CCC(c1ccccc1)c1ccco1)Cc1ccccc1 (centres undefined) | 3% | 11µM* | -25% | 0% | ? | 45µM* | RECQ1 ADP FP=20%[91.9 µM]
Cc1ccc(S(=O)(=O)N2CCCCC2)cc1NC(=O)Cn1ccc(C(F)(F)F)n1 | 1% | 40µM* | -6% | -2% | nt | -5%
C=CCN1C(=O)CS/C1=N\S(=O)(=O)c1ccc(Cl)cc1 | -2% | ? | 0% | 12% | nt | -10%
CCCN(CCc1cccs1)[C@H]1CCc2c(O)cccc2C1 | nt | nt | 3% | nt | nt | nt
COc1ccc(NC(=O)CSc2nc3ccccc3nc2N2CCC(C)CC2)cc1 | -2% | nt | -9% | 1% | nt | nt
CC(C)c1ccc(Nc2nc(Nc3ccc(Cl)cc3)nc(N3CCOCC3)n2)cc1 | nt | nt | nt | nt | -14%[69.1 µM] | nt
COc1ccc(N2Cc3cccc(C(=O)NC(C)CCc4ccco4)c3C2=O)cc1 (centres undefined) | 19% | 7.9µM* | ? | -29% | 35µM* | 10µM* | RECQ1 ADP FP=-11%[91.9 µM]
CCN(CC)C(=O)c1cn(CCC#N)nc1-c1ccc(F)cc1 | 11% | 40µM* | 0% | -1% | nt | 3%
CCCSc1ncc(Cl)c(C(=O)Nc2ccc(S(=O)(=O)N3CCCC(C)C3)cc2)n1 (centres undefined) | -1% | nt | -7% | 5% | nt | nt
Cc1nnc2ccc(-c3ccc(NC(=O)Cc4cccs4)cc3)nn12 | 5% | 32µM* | -12% | -12% | nt | -29%
Cc1nn(-c2ccccc2)c2nc(-c3ccco3)cc(C(=O)O)c12 | 5% | 28µM* | 25% | -6% | nt | -23%
O=C1OC(c2ccc(F)cc2)=C/C1=C\c1ccc(O)cc1 | nt | nt | -4% | nt | nt | nt
CSc1ccc(/C=N/NC(=O)c2cc(O)cc(O)c2)cc1 | -7% | -3% | 0% | -1% | nt | nt
CCCCCn1c(C)c2c(OCC)cccc(=O)c2c1C | -2% | 32µM* | -12% | 0% | nt | -11%
Cc1cc2nc3c(=O)[nH]c(=O)nc-3n(CC(O)C(O)C(O)CO)c2cc1C (centres undefined) | -1% | 35µM*! | -5% | -4% | 112µM* | nt | RECQ1 ADP FP=45µM*
O=C(O)c1cc([N+](=O)[O-])ccc1N1CCCCC1 | -4% | 0% | 1% | 5% | nt | nt
Cc1c(C(=O)Nc2cccc(C(F)(F)F)c2)oc2ccc(S(=O)(=O)N3CCC4(CC3)OCCO4)cc12 | -4% | nt | -5% | 2% | nt | nt
O=C(COC(=O)CCC(NC(=O)OCc1ccccc1)C(=O)OCC(=O)Nc1ccccc1)Nc1ccccc1 (centres undefined) | -3% | ? | -6% | -1% | nt | -20%
SMILES | TRb SRC2 PPI | RECQ1 inh-1 | BLM helicase inh | TexasRed fluor | RECQ1 conf | RECQ1 inh-2 | others
CC(C)(N=C=O)c1cccc(C(C)(C)N=C=O)c1 | 0%[201 µM] | nt | nt | -6%[201 µM] | nt | nt
Cc1ccc(/C=C/C(=O)NCc2ccccn2)o1 | -11% | ? | ? | 2% | nt | 18µM*
COc1ccc2c(c1)cc(C(O)c1ccccn1)n2S(=O)(=O)c1ccccc1 (centres undefined) | 5% | -13% | -3% | -3% | nt | nt
Cc1ccccc1CC1(CO)CCCN(Cc2ccc(C#CC(C)(C)O)cc2)C1 (centres undefined) | 8% | 19% | -4% | 0% | nt | nt
O=C(O)CCCCCn1c(SCc2cc(=O)n3cc(Cl)ccc3n2)nc2ccsc2c1=O | -4% | -1% | -6% | -3% | ? | nt | RECQ1 ADP FP=?
Cc1ccc(S(=O)(=O)c2c(N)n(-c3ccccc3)c3nc4ccccc4nc23)cc1 | 3% | -13% | -8% | 9% | nt | nt
O=C1/C(=C/c2ccc(O)c(O)c2)Oc2ccccc21 | 24% | ? | -28% | -25% | nt | 45µM*
Cc1cccc(CCn2c(=O)c3ccccc3n(Cc3ccccc3C)c2=O)c1 | -2% | nt | -5% | 0% | nt | nt
O=S(=O)(c1ccccc1)n1c(C(O)c2ccccn2)cc2ccccc21 (centres undefined) | -1% | ? | -2% | 1% | nt | -13%
Cc1ccc(NC(=O)C2CCN(S(=O)(=O)c3c(C)noc3/C=C/c3ccco3)CC2)nc1 | 5% | 35µM* | -5% | 2% | nt | -11%
CCOC(=O)C1CCc2sc(N)c(C#N)c21 (centres undefined) | -11% | 25µM* | -6% | -13% | 11%[114 µM] | nt | RECQ1 ADP FP=-1%[91.9 µM]
C=CC1=C2C=C(C3CC3)N(C3CCCC3)C=C2C(=O)C(C)(OC(=O)c2ccco2)C1=O (centres undefined) | 4%[11.2 µM] | 12%[11.5 µM] | -19%[12.4 µM] | 0%[11.2 µM] | nt | nt
CCOc1ccc(NC(=O)C2CCCN(S(=O)(=O)c3ccc(Br)s3)C2)cc1 (centres undefined) | 0% | nt | -1% | 1% | nt | nt
CCOC(=O)c1cccc(-n2c(C)nc3ccccc3c2=O)c1 | 3% | i | 2% | -3% | nt | nt
Cc1ccccc1Nc1nnc(-c2ccc(C)c(S(=O)(=O)N3CCOCC3)c2)c2ccccc12 | -5% | nt | -4% | 3% | nt | nt
